Assay results from PubChem BioAssay (NCI).
About 83,000 compounds went through this panel and 20% of them were active in at least one assay; those are over-represented in the sample as a whole.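 Testing used 96-well plates and a 48-hour single-concentration exposure. Example: -40 means 40% of the starting cells died.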 The source made the active and inactive calls. The calls were made as follows: active = growth percent below 10; inactive = the rest.

How the values were obtained:
Assay in all cases: NCI-60 one-dose screen, 48 h (100 = growth as untreated, 0 = no growth, -100 = all killed)
Settings in all cases: 10 µM unless noted
[1] = tested on: SR leukemia
[2] = tested on: RPMI-8226 leukemia
[3] = tested on: OVCAR-8 ovarian
[4] = tested on: OVCAR-5 ovarian
[5] = tested on: OVCAR-4 ovarian
[6] = tested on: SK-OV-3 ovarian
[7] = tested on: IGROV1 ovarian
[8] = tested on: OVCAR-3 ovarian
[9] = tested on: HS 578T breast
[10] = tested on: NCI/ADR-RES ovarian
[11] = tested on: T-47D breast
[12] = tested on: BT-549 breast
[13] = tested on: MDA-MB-435 melanoma
[14] = tested on: SW-620 colon
[15] = tested on: MCF7 breast
[16] = tested on: HCT-116 colon
[17] = tested on: HCC-2998 colon
[18] = tested on: KM12 colon

Measured: growth

C=C(C)[C@@H]1CC[C@@]2(C(=O)O)CC[C@]3(C)C(CCC4[C@@]5(C)CCC(OS(=O)(=O)c6ccccc6)C(C)(C)C5CC[C@]43C)C12 (stereo partly specified)
inactive: [1] 56.7% | [2] 30.4% | [3] 38.1% | [4] 89.7% | [5] 54.7% | [6] 74.4% | [7] 93.7% | [8] 50.8% | [9] 67.5% | [10] 52.5% | [11] 34.9% | [12] 58.9% | [13] 59.4% | [14] 48.8% | [15] 50.6% | [16] 25.7% | [17] 33.9% | [18] 31.4%

CC(C)CCC[C@@H](C)[C@H]1CCC2C3=CCn4c(=O)ccc(=O)n4C3CC[C@@]21C (stereo partly specified)
active: [1] -34.6% | [2] -41.5% | [3] -39.7% | [4] -84.3% | [5] -32.4% | [6] -100% | [7] -82.4% | [8] -96.5% | [9] -12.2% | [10] -28.7% | [11] -75.2% | [12] -30.9% | [13] -87.1% | [14] -65.5% | [15] -92.5% | [16] -100% | [17] -93.1% | [18] -97.5%

CCN(CC)CCCNC(=O)c1ccc(N)cc1O
inactive: [1] 98.3% | [2] 94.7% | [3] 103% | [4] 98.9% | [5] 118% | [6] 105% | [7] 91.8% | [8] 107% | [9] 98.4% | [10] 96.1% | [11] 107% | [12] 98.7% | [13] 117% | [14] 96.2% | [15] 96.8% | [16] 94.7% | [17] 78.8% | [18] 106%

COc1ccc(-n2nnc(C(=O)NCCc3c[nH]c4ccc(F)cc34)c2C)cc1
inactive: [1] 82.1% | [2] 93.3% | [3] 98.6% | [4] 101% | [5] 107% | [6] 89.8% | [7] 107% | [8] 103% | [9] 96.5% | [10] 106% | [11] 89.3% | [12] 103% | [13] 101% | [14] 101% | [15] 95.7% | [16] 93.5% | [17] 106% | [18] 103%

CCOC(=O)c1nnn(C(Cc2ccccc2Cl)C(=O)OCC)c1C (stereo unspecified)
inactive: [1] 93.7% | [2] 96.3% | [3] 96.7% | [4] 106% | [5] 104% | [6] 102% | [7] 112% | [8] 111% | [9] 94.3% | [10] 107% | [11] 97.6% | [12] 107% | [13] 105% | [14] 98% | [15] 104% | [16] 100% | [17] 109% | [18] 102%

Cc1nc(Nc2ccc(NC(=S)Nc3ccccc3)cc2)nc2nc(Nc3ccc(S(=O)(=O)O)cc3)[nH]c(=O)c12
inactive: [1] 47.5% | [2] 79.2% | [3] 49.8% | [4] 103% | [5] 113% | [6] 98.3% | [7] 72% | [8] 139% | [9] 111% | [10] 106% | [11] 87.3% | [12] 61% | [13] 105% | [14] 116% | [15] 102% | [16] 103% | [17] 118% | [18] 120%

N#Cc1c(N)nc2c(nnn2-c2cccc(Br)c2)c1N
inactive: [1] 83.8% | [2] 86.8% | [3] 93.8% | [4] 108% | [5] 107% | [6] 101% | [7] 93.5% | [8] 106% | [9] 68.8% | [10] 103% | [11] 67.1% | [12] 97.1% | [13] 108% | [14] 96.9% | [15] 71.4% | [16] 91.3% | [17] 106% | [18] 97%

CCOC(=O)c1c(C)nc2c(c1N)/C(=C/c1ccc(OC)cc1)C(=O)N2Cc1ccc(F)cc1
inactive: [5] 20.9% | [9] 54.7% | [10] 15.1%
active: [1] 1.71% | [2] -17.2% | [3] 8.74% | [4] -45.2% | [6] 9.64% | [7] -9.78% | [8] -91.4% | [11] -0.0776% | [12] -85.5% | [13] -62.1% | [14] -58.9% | [15] -35.7% | [16] -85.4% | [17] -83.7% | [18] -59.7%

CCNCCNc1cc(-c2cccc(C(F)(F)F)c2)c(C#N)c2nc3ccccc3n12
active: [1] -37.5% | [2] -29.3% | [3] -39.7% | [4] -79.3% | [5] -83% | [6] -97.2% | [7] -74.2% | [8] -86.7% | [9] -48.3% | [10] -55% | [11] -72.4% | [12] -64.6% | [13] -93.3% | [14] -67.3% | [15] -70% | [16] -93.9% | [17] -80.9% | [18] -75.6%

CCOc1cccnc1/C=N/NC(N)=S
active: [1] 6.35% | [7] -7.7%
inactive: [2] 49.9% | [3] 43.7% | [4] 66.2% | [5] 26.5% | [6] 42.7% | [8] 22.2% | [9] 60.4% | [10] 48.8% | [11] 71.8% | [12] 51.6% | [13] 58.2% | [14] 40.8% | [15] 28.8% | [16] 32.6% | [17] 52.7% | [18] 36.2%

COC(=O)CCCNC(=O)C(=O)c1c(O)c(O)c(C(C)C)c2cc(C)c(-c3c(C)cc4c(C(C)C)c(O)c(O)c(C(=O)C(=O)NCCCC(=O)OC)c4c3O)c(O)c12
active: [1] -1.66% | [3] -15.1% | [4] 4.86% | [5] -3.33% | [6] -4.94% | [8] 4.88% | [10] 9.74% | [11] 4.43% | [12] 8.07% | [16] -30.9% | [18] 8.55%
inactive: [2] 17.1% | [7] 18.2% | [9] 12.2% | [13] 13% | [14] 19.2% | [15] 10.9% | [17] 29.5%

c1ccc([P+](CCCc2n(Cc3ccc4ccccc4c3)c3ccccc3[n+]2Cc2ccc3ccccc3c2)(c2ccccc2)c2ccccc2)cc1
active: [2] 6.9%
inactive: [1] 30.8% | [3] 70.2% | [4] 60.1% | [5] 74.4% | [6] 84.5% | [7] 20.8% | [8] 75.8% | [9] 68.6% | [10] 83.7% | [11] 56.9% | [12] 68.1% | [13] 25.2% | [14] 35.2% | [15] 73.9% | [16] 24.2% | [17] 53.9% | [18] 32.2%

CCN(CCO)CC(=O)c1cc(Cl)cc(Cl)c1Cl
inactive: [1] 95.4% | [2] 97.1% | [3] 103% | [4] 109% | [5] 115% | [6] 102% | [7] 109% | [8] 106% | [9] 101% | [10] 102% | [11] 84% | [12] 93.7% | [13] 105% | [14] 102% | [15] 98.9% | [16] 98.9% | [17] 98.2% | [18] 102%

CN(C)c1ccc(/C=C/c2c(F)cccc2F)cc1
inactive: [1] 93.7% | [2] 95.8% | [3] 99.7% | [4] 104% | [5] 90.3% | [6] 89.3% | [7] 59.7% | [8] 98% | [9] 89.9% | [10] 92.6% | [11] 58.3% | [12] 94.7% | [13] 101% | [14] 104% | [15] 49.7% | [16] 91.8% | [17] 95.1% | [18] 91.7%

CCCCCCCSc1ccc(C(=O)O)cc1
inactive: [1] 104% | [2] 92.1% | [3] 95.7% | [4] 110% | [5] 93.9% | [6] 102% | [7] 101% | [8] 118% | [9] 128% | [10] 109% | [11] 107% | [12] 112% | [13] 96% | [14] 105% | [15] 84.3% | [16] 99.3% | [17] 114% | [18] 116%

O=C1CSC(c2ccccc2)N1c1ccccc1 (stereo unspecified)
inactive: [1] 88% | [2] 100% | [3] 102% | [4] 103% | [5] 104% | [6] 100% | [7] 112% | [8] 112% | [9] 86.8% | [10] 100% | [11] 103% | [12] 103% | [13] 108% | [15] 96.6% | [16] 99.9% | [17] 115% | [18] 98.4%

CNC(=O)c1cc(Oc2ccc3nc(NC(=O)Nc4cc(C(F)(F)F)cc(C(F)(F)F)c4)sc3c2)ccn1
active: [1] -27.6% | [2] -14.1% | [3] -68.2% | [4] -26.1% | [5] -77.2% | [6] -58% | [7] -48.5% | [8] -76.5% | [9] -20.4% | [10] -38.2% | [12] -46.9% | [13] -13.6% | [14] -36.1% | [15] 0.0531% | [16] -56.1% | [17] 5.71% | [18] -14.7%

CC1(C)N=C(N)N=C(N)N1c1cccc(CN)c1
inactive: [1] 105% | [2] 99.9% | [3] 93.3% | [4] 89.2% | [5] 93.8% | [6] 101% | [7] 88.8% | [8] 94.9% | [9] 95.6% | [10] 96.4% | [11] 102% | [12] 94.6% | [13] 104% | [15] 95.9% | [16] 91.3% | [17] 100% | [18] 101%
